Measured values: the supplement of paper PMC6555819

Assays:
Test in all cases: PBM binding z-score (relative to random genomic background probes); higher = stronger binding; sequences stand for … in GC…GCGATTGACAGCGTAGAATGAAGG
[1] = test system: FXR:RXRa (NR concentration 270 nM, RXRa partner concentration 90 nM)
How it was run: (§1)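 Random background probes are the reference for binding z-scores. These scores derive from regression-normalized fluorescence on custom Agilent 4×180K protein-binding microarrays incubated 1 h with ligand-free nuclear receptor dimers. Binding was detected with antibodies against each partner (one per run).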

[2] = test system: LXRa:RXRa (NR concentration 270 nM, RXRa partner concentration 90 nM)
How it was run: as §1

[3] = test system: LXRa homodimer (NR concentration 270 nM)
How it was run: as §1

[4] = test system: LXRb:RXRa (NR concentration 270 nM, RXRa partner concentration 90 nM)
How it was run: as §1

[5] = test system: LXRb homodimer (NR concentration 270 nM)
How it was run: as §1

[6] = test system: PPARa:RXRa (NR concentration 270 nM, RXRa partner concentration 90 nM)
How it was run: as §1

[7] = test system: PPARg:RXRa (NR concentration 180 nM, RXRa partner concentration 90 nM)
How it was run: as §1

[8] = test system: PPARg:RXRa 270nM:90nM, anti-RXR (NR concentration 270 nM, RXRa partner concentration 90 nM)
How it was run: as §1

[9] = test system: PPARg:RXRa 30nM:10nM, anti-RXR (NR concentration 30 nM, RXRa partner concentration 10 nM)
How it was run: as §1

[10] = test system: PPARg:RXRa 90nM:30nM, anti-RXR (NR concentration 90 nM, RXRa partner concentration 30 nM)
How it was run: as §1

Sequence	PBM binding z-score [1]	PBM binding z-score [2]	PBM binding z-score [3]	PBM binding z-score [4]	PBM binding z-score [5]	PBM binding z-score [6]	PBM binding z-score [7]	PBM binding z-score [8]	PBM binding z-score [9]	PBM binding z-score [10]
GCTTACGGATCAAAGGTTATAGCATGAATAGAAT	1.93	2.43	0.189	2.49	-0.332	4.12	5.77	6.43	4.61	7.07
CTAGAAAGGTCGTGCTCAGGTGAGTATACCAAAC	4.5	3.64	0.405	3.02	0.336	4.78	2.51	3.48	0.919	2.34
CCTTACGGGTCACTGTCAGGTTATAGCATTTGGA	5.05	4.27	0.129	3.23	-0.0879	4.73	3.83	4.04	1.22	2.8
CAGCCTAGGTCAGGGCCAGTCTAGGAGGAACGTT	1.43	0.988	-0.566	0.24	-1.33	2	0.484	0.9	-0.591	0.125
TCTTGCAGATCAAAGGTTAAGAAAGCCGAAGCCT	1.5	1.61	-0.333	1.79	-0.606	4.12	5.83	6.41	5.71	6.62
CCTAGTTGGTCAAGGTCACCCACGCTATAGGTAC	4.05	3.51	2.14	3.51	0.583	4.14	2.93	3.43	1.1	2.35
CTCGAAAGGTCGGTTGATGTGAGTATACGGATAA	1.88	1.52	-0.145	1.45	0.455	2.31	0.418	0.917	0.204	0.223
ATCTCTAGGTGAAGATAGTTCAGTGAATGCAAAT	0.203	1.02	0.126	0.441	0.00986	1.69	1.75	1.55	0.448	0.885
TAGCCTAGGTCATTGGGCAAGTATAGTACGCATC	4.44	3.37	0.712	2.16	0.361	3.46	2.93	3.07	0.725	1.95
CCTAGCAGGCCAATCTGGGTCACTTAAGGCTTGA	0.716	1.48	-0.236	0.733	-0.723	2.96	1.68	2.03	-0.218	1.33
TATCCAGGGTCAAAGGCCAGAGTACGAATGTCGA	7.03	5.91	2.02	5.03	2.02	6.22	7.96	7.53	5.26	6.94
TCGAGTAGGTTAGGGGCATTCAAAATGGCGTCGA	0.3	0.524	-0.23	1.22	-0.0733	1.38	1	1.98	1.27	1.69
GCTGCTAGGTCTGGTTGGTCAGCTAACGGGTACG	-0.623	-0.65	-0.365	-0.912	-0.475	-0.774	-0.79	-0.447	-1.15	-0.815
GCTGCTAGGTTAGGTTGGTCAGCTAACGGGTACG	-0.39	-0.356	-0.358	-0.526	-0.743	-0.376	-0.306	-0.464	-0.769	-0.625
TCTTGTAGATCAAGGGTTAAGAAAGCCGAAGCCT	0.439	0.813	-0.616	0.958	-0.606	3.12	5.36	6.4	5.41	7.18
TCTGCTAGGTCAGTAGGTCAGCTAACGAGCTGCC	1.81	1.55	0.12	1.18	-0.0966	3.55	4.84	5	2.51	4.29
AGTCAAAGTTCAGGACGAAGTAACGTAAAGCACG	3.85	3.49	0.943	1.68	0.274	3.3	4.78	4.86	1.78	3.86
CGCGAAAGGTCGTGCTCAGGTGAGTATACCAAAC	5.65	3.9	0.199	3.55	-0.0921	4.89	3.65	4.46	0.769	2.86
ACTATTAGTTGAGTCGAGGGCAACCGATAGGTTG	0.84	0.505	0.226	0.34	0.349	0.703	0.466	0.452	0.0326	0.43

Sequence	PBM binding z-score [1]	PBM binding z-score [2]	PBM binding z-score [3]	PBM binding z-score [4]	PBM binding z-score [5]	PBM binding z-score [6]	PBM binding z-score [7]	PBM binding z-score [8]	PBM binding z-score [9]	PBM binding z-score [10]
GCTATTAGTTGAAAGGGCAACCGTATGATTCTCG	0.693	0.878	0.327	1.1	-0.2	2.2	2.64	4.69	2.25	4.37
ACTTACGGGTCAACGAGGTTAAAGCACGCGTATA	7.3	5.07	0.882	4.97	0.527	6.09	6.14	5.57	2.44	4.29
TAGCCTAGGTCATGGGCCAGTATCCCACGCGAAC	4.49	3.17	0.378	2.29	-0.295	4.04	3.88	3.41	0.754	2.6
CAGACTAGGTCACAGAGGTCAAAGTCCGTGCGTA	6.87	6.52	6.79	6.23	1.62	6.22	8.66	7.43	5.05	7.36
CGTCCAAGGTCATAGGAGGTCAGTGAGGACAGAT	7.69	7.5	5.15	6.18	0.987	5.86	5.58	5.89	2.52	4.86
CGTCCAAGTTCAGAGAGGTCAGTGAATGCCGAGT	3.32	3.64	3.27	3.1	0.431	3.19	0.531	1.5	-0.176	0.671
TCCAGTAGGTTAGGGGCATTCAGAATGGCGTCGA	0.986	0.635	-0.245	1.19	-0.0601	1.72	1.87	3.55	2.86	3.05
CGTCCAACGTCAATGCTAGGTCAGTGAAAGCATT	-0.119	0.271	0.545	0.323	-0.372	0.371	-0.0757	-0.424	-0.443	-0.334
AGAATGAGGTTATTAAGATCAGGGTATTGCGGTC	1.3	1.29	0.345	1.09	0.122	2.46	1.41	1.62	0.322	0.93
TCTGCTAGGTTAGTTGGTCAGCTAACGAGCTGCC	-0.522	-0.402	-0.882	-0.708	-0.0822	0.052	-0.648	0.707	0.944	0.973
TCATATAGGTACATGCTAGGTGAAAGTCCGATCT	0.846	1.11	0.242	0.622	0.134	1.15	0.699	2.04	3.56	2.99
GCAACGAGGGCAAGTTGATAGCAGAGTTTGATGG	0.996	0.513	-0.434	0.332	-0.572	1.49	0.841	1	0.0166	0.481
TCAAATAGGTAAATGCTAGGTGAAAGTCCGATCT	1.32	0.737	-0.0235	0.834	-0.239	1.52	0.685	2.74	4.4	3.68
CCTACTGGGACAAGGTCATTGATCAGTCAAAGCA	3.62	3.43	1.26	3.06	0.0323	4.22	4.54	4.7	1.99	3.78
CAAACTAGGTTAAAGGTCAAAGTCGAGCCAACCA	6.87	6.3	5.27	6	2.67	7.07	13.2	11	14.1	13.4
TCTGCTAGGTCAACGATGATCAGCTAATCTGCTA	3.12	1.96	-0.355	1.52	-0.366	3.32	2.74	2.86	2.03	2.38
TCTATTAGATGAAGGGCAACCGACGAGTCCGTTT	0.734	0.81	-0.159	0.733	0.205	0.841	0.575	2.01	3.7	2.93
CGAGCTAGGTCAAGGACAGTGAATCTCCGCACGC	3.4	2.03	-0.283	1.22	-0.582	3.06	2.07	2.14	0.109	1.07
AGTACGAGGGCACGCTGAGTTGATAGCAGAGTAG	0.909	0.941	-0.408	0.078	-0.497	1.63	1.26	0.976	-0.181	0.652
